According to PubChem BioAssay (NCI):
Compounds without any hit were thinned out: in the full panel of roughly 79,000, 15% have a hit. Active and inactive are the calls of the source. Rule as the data show it: active = growth inhibition above about 70%; inactive = the rest.

Test: NCI Yeast Anticancer Drug Screen. Data for the sgs1 strain (AID 173);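 also: 0% = growth of vehicle-only control cultures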
Conditions: S. cerevisiae sgs1 mutant, stronger effect = higher value
Description: Growth inhibition of yeast strains with defined genetic alterations is measured as a screen for potential anti-cancer activity. Selected strains with alterations in DNA damage repair or cell cycle control were exposed to compounds and growth inhibition was measured relative to vehicle treated controls. The strain used in this assay is sgs1

Measured: growth inhibition

CCOC(=O)c1[nH]n(-c2ccccc2)c(=O)c1C=NC(=S)C(N)=S
active: at 33.0 µM 96% | at 100.0 µM 97%
inactive: at 1.2 µM 21% | at 3.7 µM 27% | at 11.0 µM 41%

CC(C)c1ccc(NC(=S)NC(=O)c2ccccc2)cc1
inactive: at 1.2 µM -23% | at 3.7 µM -16% | at 11.0 µM 15% | at 33.0 µM 50% | at 100.0 µM 55%

CCCCCCCCCCCCCCCCOP(=O)(O)OCC(N)C(=O)O (stereo not given)
active: at 33.0 µM 98% | at 100.0 µM 98%
inactive: at 1.2 µM 14% | at 3.7 µM 1% | at 11.0 µM 51%

Cc1c2cc[n+](Cc3ccc(I)cc3)cc2c(C)c2c1[nH]c1ccccc12
active: at 11.0 µM 96% | at 33.0 µM 97% | at 100.0 µM 96%
inactive: at 1.2 µM 42% | at 3.7 µM 27%

NC1CCCCC1N.Nc1c(N=Nc2ccc(-c3ccc(N=Nc4cc(S(=O)(=O)[O-])c5ccccc5c4N)cc3)cc2)cc(S(=O)(=O)[O-])c2ccccc12.[OH3+].[OH3+].[Pt+4]
inactive: at 1.2 µM 4% | at 3.7 µM 22%
active: at 11.0 µM 95% | at 33.0 µM 93% | at 100.0 µM 80%

O=[N+]([O-])c1cc(S(=O)(=O)Nc2ccccc2)ccc1Nc1ccccc1
active: at 11.0 µM 91% | at 33.0 µM 91% | at 100.0 µM 83%
inactive: at 1.2 µM 0% | at 3.7 µM -8%

O=[N+]([O-])/C=C/c1cc(Cl)c(/C=C/[N+](=O)[O-])cc1Cl
inactive: at 1.2 µM 22% | at 3.7 µM 16% | at 11.0 µM 14% | at 33.0 µM 52% | at 100.0 µM 32%

CCOC(=O)C1N=[N+](c2ccccc2)C(=O)/C1=C\n1c(=S)[nH]c2ccc([N+](=O)[O-])cc21 (stereo not given)
inactive: at 1.2 µM 0% | at 3.7 µM 1% | at 11.0 µM -9% | at 33.0 µM 8% | at 100.0 µM 16%
